For assay [1], the target named is Bcl-2-like protein 1 (Homo sapiens) (UniProt Q07817). Briefly: Bcl-xL BH3-peptide displacement, hit confirmation – biochemical, fluorescence polarization, counter-screen for MCL1 inhibitor project (AID 2166;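 active means inhibition above a cutoff equal to the mean inhibition of all tested compounds plus 3 SD, cut at about 30% in these data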). The note with it: GST-Bcl-xL / FITC-Bim BH3 peptide FP binding; at 10.9 µM; stronger effect = higher value. Background: Fluorescence polarisation rises when a labelled molecule tumbles more slowly, as on binding a larger partner.

Assay [2] has as its target Induced myeloid leukemia cell differentiation protein Mcl-1 (Homo sapiens) (UniProt Q07820). Briefly: MCL1-BIM peptide interaction disruptors – biochemical, fluorescence polarization, triplicate, confirmation (AID 2168;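 active means inhibition above the average of all tested compounds plus 3 SD, cut at about 40% in these data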;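 further: 0% = DMSO wells and 100% = unlabeled Bim-BH3 control peptide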). The note with it: GST-MCL1 / FITC-Bim-BH3 fluorescence polarization; at 10.9 µM; stronger effect = higher value.
In assay [3] the target is Nuclear receptor coactivator 3 (Homo sapiens) (UniProt Q9Y6Q9). Briefly: NCOA3 GAL4-fusion reporter inhibition – cell-based, luminescence, quadruplicate, confirmation (AID 588792;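 active means mean inhibition over 43.08%, the solvent-only control mean plus 3 SD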;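 further: 0% = DMSO treated cells and 100% = gossypol at 36 µM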). The note with it: HEK293 GAL4-SRC3 luciferase reporter, at 3.6 µM, stronger effect = higher value. Background: Reporter assays use an easily measured gene product as a stand-in for the process of interest.

Assay [4] relates to transactivating tegument protein VP16 (Human herpesvirus 1), Gal4-VP16 luciferase reporter. The assay can be described thus: repression of VP16-driven luciferase reporter – cell-based, luminescence, high throughput, counter-screen for SRC3 inhibitor project (AID 588794; in the data active means inhibition above about 30%). The following applies: mammalian cells, at 3.6 µM, stronger effect = higher value.
Assay [5] deals with Nuclear receptor coactivator 1 (Homo sapiens) (UniProt Q15788). Briefly: NCOA1 GAL4-fusion reporter inhibition – cell-based, luminescence, quadruplicate, confirmation (AID 588820;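 active means mean inhibition above 46.68%, the untreated control wells mean plus 3 SD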;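 further: 0% = DMSO wells and 100% = gossypol 36 µM treated wells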). The following applies: HEK293 GAL4-SRC1 luciferase reporter, at 3.6 µM, stronger effect = higher value.
Assay [6] in a line: repression of VP16-driven luciferase reporter – cell-based, luminescence, high throughput, counter-screen for SRC1 inhibitor project (AID 588824; in the data active means inhibition above about 25%). The note with it: cell-based VP16 transactivation luciferase luminescence; at 3.6 µM; stronger effect = higher value.
Assay [7] can be described thus: StAR promoter reporter inhibitors, counter-screen for LRH-1 inverse agonist project, cell-based, luminescence, high throughput (AID 651611; in the data active means inhibition above about 28%). The following applies: StAR promoter luciferase reporter counterscreen, at 3.6 µM, stronger effect = higher value. For orientation: A counterscreen serves to expose hits that act by an unwanted route or on another target.
Assay [8] deals with Nuclear receptor subfamily 5 group A member 2 (Homo sapiens) (UniProt O00482). The assay can be described thus: NR5A2 activity suppression in reporter cells – cell-based, luminescence, confirmation (AID 651613; in the data active means inhibition above about 42%;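 further: HEK293T cells co-transfected with LRH-1 and StAR promoter luciferase reporter; 0% = vehicle wells and 100% = parental cells lacking receptor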). The note with it: cell-based LRH-1 luciferase reporter, inverse agonism; at 3.6 µM; stronger effect = higher value.
In assay [9] the target is Steroidogenic factor 1 (Homo sapiens) (UniProt Q13285). The assay can be described thus: inverse agonism at SF1 nuclear receptor – cell-based, luminescence, high throughput, counter-screen for LRH-1 inverse agonist project (AID 651614; in the data active means inhibition above about 44%;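 further: cells cotransfected with StAR promoter reporter and SF1 expression vector; 0% = vehicle on cells with receptor and 100% = vehicle on cells lacking receptor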). The note with it: cell-based SF1 luciferase reporter, at 3.6 µM, stronger effect = higher value.
Assay [10] is described as follows: compounds suppressing VP16-driven luciferase signal – cell-based, luminescence, high throughput, counter-screen for LRH-1 inverse agonist project (AID 651615; in the data active means inhibition above about 33%). The note with it: Gal4-VP16 luciferase reporter cells, at 3.6 µM, stronger effect = higher value.
In assay [11] the target is Protein phosphatase methylesterase 1 (Homo sapiens) (UniProt Q9Y570). Briefly: human PME-1 methylesterase inhibition confirmation – biochemical, fluorescence polarization, FP-Rh probe, triplicate (AID 2171).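 Further: 0% = enzyme with DMSO and 100% = wells lacking PME-1.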 The following applies: recombinant PME-1, FP-Rh probe fluorescence polarization; at 5.9 µM; stronger effect = higher value.
Assay [12] has as its target Protein-arginine deiminase type-4 (Homo sapiens) (UniProt Q9UM07). The assay can be described thus: protein arginine deiminase 4 blockade, retest – biochemical, fluorescence polarization, confirmation (AID 488796;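 active means mean inhibition across replicates above the hit cutoff set by the earlier primary screen, cut at about 15% in these data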;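 further: inhibitors block active-site labeling by the probe so polarization falls; 0% = PAD4 with probe and DMSO and 100% = probe without PAD4 enzyme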). The note with it: recombinant PAD4, RCA probe fluorescence polarization; at 6.36 µM; stronger effect = higher value.
The target in assay [13] is Oxysterols receptor LXR-beta (Homo sapiens) (UniProt P55055). The assay can be described thus: nonspecific reporter activation via LXR – cell-based, luminescence, HEK293, H. contortus campaign, counter-screen for hcDAF-12 agonist project, confirmation (AID 743027;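 active means mean percent activation of the reporter above a cutoff set as the average over tested compounds plus their standard deviation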). The note with it: HEK293 Gal4-LXR tk-luc reporter, 24 h, at 6.8 µM, stronger effect = higher value, normalized: DMSO 0%, positive control 100%.

The subject of assay [14] is Nuclear hormone receptor DAF-12 (Haemonchus contortus). The assay can be described thus: hcDAF-12 luciferase reporter activation, retest – cell-based, luminescence, HEK293, lit1-tk-luc, triplicate, confirmation (AID 743032;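 active means mean activation across triplicate tests above the threshold derived from the earlier primary screen, cut at about 5.5% in these data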;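 further: 0% = DMSO only wells and 100% = 3 µM Δ7-dafachronic acid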). The note with it: HEK293 hcDAF-12 lit1-tk-luc reporter, at 6.8 µM, stronger effect = higher value, % of Δ7-dafachronic acid response.
The target in assay [15] is Insulin-degrading enzyme (Homo sapiens) (UniProt P14735). The assay can be described thus: cellular IDE Abeta-cleavage inhibition – fluorescence polarization, HEK cells, FAbetaB substrate, confirmation (AID 435028;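 active means mean inhibition across triplicate wells above the cutoff set by the earlier primary insulin-degrading enzyme screen, cut at about 16% in these data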;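 further: 0% = DMSO wells and 100% = 60 µM reference IDE inhibitor Ii1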). The note with it: at 5.59 µM, stronger effect = higher value.
A short description of assay [16]: HEK cell viability loss – luminescence, cytotoxicity control for IDE inhibitor project (AID 449730; in the data active means inhibition above about 22%;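 further: 0% = vehicle wells and 100% = reference cytotoxic drug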). The note with it: HEK293 cytotoxicity, ATP luminescence; at 5.59 µM; stronger effect = higher value.
Assay [17] addresses Platelet-activating factor acetylhydrolase (Homo sapiens) (UniProt Q13093). Briefly: inhibition of plasma PAF acetylhydrolase – biochemical, fluorescence polarization, human, confirmation (AID 463230;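 active means mean inhibition of the triplicate above the hit cutoff set for the earlier primary screen, cut at about 25% in these data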;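 further: 0% = enzyme with DMSO and 100% = wells lacking pPAFAH enzyme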). The note with it: recombinant pPAFAH, FP-Rh probe fluorescence polarization; at 3.39 µM; stronger effect = higher value.
Assay [18] deals with (Lyso)-N-acylphosphatidylethanolamine lipase (Mus musculus) (UniProt Q8VD66). The assay can be described thus: mouse ABHD4 hydrolase blockers, triplicate – biochemical, fluorescence polarization, confirmation (AID 720658;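 active means mean inhibition across replicates above the hit cutoff set in the primary screen, cut at about 30% in these data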;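 further: 0% = wild-type ABHD4 with DMSO and 100% = catalytically dead S159A mutant with DMSO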). The following applies: purified mABHD4, FP-Rh probe fluorescence polarization; at 8.92 µM; stronger effect = higher value.
A short description of assay [19]: BSA probe fluorescence interference – biochemical, TAMRA-labeled BSA, counter-screen for TCR-CD3 interaction inhibitor project (AID 652035; in the data active means inhibition above about 23%;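 further: 0% = buffer low control and 100% = reference high control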). The note with it: TAMRA-labeled BSA probe fluorescence counterscreen; at 9.4 µM; stronger effect = higher value.
For assay [20], the system named is T-cell receptor (TCR)-CD3 interaction, human. Briefly: blockers of TCR binding to CD3 – biochemical, fluorescence, TAMRA-labeled TCR probe, confirmation (AID 652036; in the data active means inhibition above about 19%). The following applies: TAMRA-labeled TCR probe fluorescence binding assay; at 9.4 µM; stronger effect = higher value.

Unmarked numbers belong to inactive results. This is one part of the list. The source made the active and inactive calls.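 How the source made its calls, unless noted: active means inhibition above the hit cutoff set in the earlier primary screen (cut at about 27% in these data); inactive means the rest.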

For orientation: inhibition means the drop in the measured response relative to a control, in per cent.

Chain of Bcl-2-like protein 1 (Homo sapiens) (Q07817 whole entry, looked up): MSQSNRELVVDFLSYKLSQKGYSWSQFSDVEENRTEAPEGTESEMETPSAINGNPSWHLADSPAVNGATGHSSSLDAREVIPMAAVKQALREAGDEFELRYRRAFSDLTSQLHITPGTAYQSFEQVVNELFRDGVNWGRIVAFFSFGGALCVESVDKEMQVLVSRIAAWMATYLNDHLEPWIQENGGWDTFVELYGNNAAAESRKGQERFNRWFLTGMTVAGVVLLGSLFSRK
Chain of Induced myeloid leukemia cell differentiation protein Mcl-1 (Homo sapiens) (Q07820 whole entry, looked up, the tested form may be a part): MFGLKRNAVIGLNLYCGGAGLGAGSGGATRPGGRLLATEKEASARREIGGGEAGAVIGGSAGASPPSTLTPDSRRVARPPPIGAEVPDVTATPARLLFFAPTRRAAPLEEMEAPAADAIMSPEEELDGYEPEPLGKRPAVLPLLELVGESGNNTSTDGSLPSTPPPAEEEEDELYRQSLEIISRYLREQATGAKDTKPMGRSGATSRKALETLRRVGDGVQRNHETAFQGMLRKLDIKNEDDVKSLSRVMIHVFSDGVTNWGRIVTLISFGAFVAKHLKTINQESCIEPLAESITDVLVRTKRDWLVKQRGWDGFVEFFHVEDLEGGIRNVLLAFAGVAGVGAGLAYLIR
Chain of Protein phosphatase methylesterase 1 (Homo sapiens) (Q9Y570 whole entry, looked up): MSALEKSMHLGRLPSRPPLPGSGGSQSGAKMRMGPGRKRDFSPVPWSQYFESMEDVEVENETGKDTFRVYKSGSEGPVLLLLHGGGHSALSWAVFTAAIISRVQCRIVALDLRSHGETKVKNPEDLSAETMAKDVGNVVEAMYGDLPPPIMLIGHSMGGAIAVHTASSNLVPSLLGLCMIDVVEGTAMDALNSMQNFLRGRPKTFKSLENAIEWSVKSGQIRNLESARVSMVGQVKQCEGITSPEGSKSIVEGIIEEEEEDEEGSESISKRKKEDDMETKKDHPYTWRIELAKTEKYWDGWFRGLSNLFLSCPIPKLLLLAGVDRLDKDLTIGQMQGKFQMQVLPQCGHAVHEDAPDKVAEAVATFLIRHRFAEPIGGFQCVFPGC
Chain of Protein-arginine deiminase type-4 (Homo sapiens) (Q9UM07 whole entry, looked up): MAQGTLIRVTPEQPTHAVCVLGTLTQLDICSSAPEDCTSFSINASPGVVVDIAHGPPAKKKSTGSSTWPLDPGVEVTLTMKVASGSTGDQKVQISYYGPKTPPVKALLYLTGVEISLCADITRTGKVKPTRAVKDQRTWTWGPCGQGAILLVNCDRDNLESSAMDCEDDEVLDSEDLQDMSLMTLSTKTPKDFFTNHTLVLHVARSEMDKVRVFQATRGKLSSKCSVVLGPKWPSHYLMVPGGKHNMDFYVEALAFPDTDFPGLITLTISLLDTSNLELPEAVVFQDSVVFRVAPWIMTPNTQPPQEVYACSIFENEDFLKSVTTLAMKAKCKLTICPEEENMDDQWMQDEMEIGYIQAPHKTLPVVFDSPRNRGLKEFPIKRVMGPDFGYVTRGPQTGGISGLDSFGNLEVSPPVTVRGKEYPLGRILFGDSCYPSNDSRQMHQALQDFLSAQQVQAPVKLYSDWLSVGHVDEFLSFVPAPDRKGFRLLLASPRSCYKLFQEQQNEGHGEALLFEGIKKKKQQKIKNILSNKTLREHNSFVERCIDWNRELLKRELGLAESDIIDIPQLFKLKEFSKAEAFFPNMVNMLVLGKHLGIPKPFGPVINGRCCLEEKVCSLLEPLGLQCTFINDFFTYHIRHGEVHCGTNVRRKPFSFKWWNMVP
Chain of Oxysterols receptor LXR-beta (Homo sapiens) (P55055 whole entry, looked up, the tested form may be a part): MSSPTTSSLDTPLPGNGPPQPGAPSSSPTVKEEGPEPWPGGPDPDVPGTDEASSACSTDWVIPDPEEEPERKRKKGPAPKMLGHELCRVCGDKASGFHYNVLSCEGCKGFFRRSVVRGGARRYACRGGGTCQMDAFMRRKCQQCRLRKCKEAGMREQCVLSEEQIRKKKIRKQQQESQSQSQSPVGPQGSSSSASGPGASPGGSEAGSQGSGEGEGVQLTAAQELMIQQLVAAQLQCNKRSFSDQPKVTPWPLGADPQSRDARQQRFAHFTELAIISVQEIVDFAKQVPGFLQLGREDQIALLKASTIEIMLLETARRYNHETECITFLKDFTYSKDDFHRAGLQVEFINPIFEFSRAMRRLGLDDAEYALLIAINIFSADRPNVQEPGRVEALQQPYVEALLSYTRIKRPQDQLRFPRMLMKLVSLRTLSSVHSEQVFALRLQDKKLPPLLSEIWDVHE
Chain of Insulin-degrading enzyme (Homo sapiens) (P14735 whole entry, looked up): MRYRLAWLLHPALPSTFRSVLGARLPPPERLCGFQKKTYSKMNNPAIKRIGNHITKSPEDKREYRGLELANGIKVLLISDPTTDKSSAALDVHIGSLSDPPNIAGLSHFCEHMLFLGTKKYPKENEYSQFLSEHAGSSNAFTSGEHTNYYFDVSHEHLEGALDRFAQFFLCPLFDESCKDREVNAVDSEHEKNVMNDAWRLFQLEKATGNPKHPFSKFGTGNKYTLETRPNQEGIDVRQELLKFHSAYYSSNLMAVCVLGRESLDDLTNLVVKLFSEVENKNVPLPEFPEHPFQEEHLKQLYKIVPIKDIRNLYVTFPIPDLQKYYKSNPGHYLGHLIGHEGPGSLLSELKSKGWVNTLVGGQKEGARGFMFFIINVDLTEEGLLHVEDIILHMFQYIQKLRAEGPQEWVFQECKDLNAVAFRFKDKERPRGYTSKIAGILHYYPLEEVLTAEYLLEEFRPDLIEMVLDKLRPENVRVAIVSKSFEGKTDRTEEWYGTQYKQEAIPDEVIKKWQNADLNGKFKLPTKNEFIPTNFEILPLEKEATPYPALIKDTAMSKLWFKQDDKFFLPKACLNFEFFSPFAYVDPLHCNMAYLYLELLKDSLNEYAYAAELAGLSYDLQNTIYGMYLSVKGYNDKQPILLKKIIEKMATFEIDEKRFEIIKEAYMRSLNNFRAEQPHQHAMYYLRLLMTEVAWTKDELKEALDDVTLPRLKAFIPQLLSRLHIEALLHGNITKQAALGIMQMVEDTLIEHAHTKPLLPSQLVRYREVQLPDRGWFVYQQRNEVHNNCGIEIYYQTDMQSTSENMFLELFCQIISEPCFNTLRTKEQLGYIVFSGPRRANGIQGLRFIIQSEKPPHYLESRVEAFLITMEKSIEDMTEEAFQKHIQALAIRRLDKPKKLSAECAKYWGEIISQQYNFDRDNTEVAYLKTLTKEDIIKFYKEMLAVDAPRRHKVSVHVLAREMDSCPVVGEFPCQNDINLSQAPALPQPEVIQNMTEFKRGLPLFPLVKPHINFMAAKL
Chain of Nuclear receptor coactivator 1 (Homo sapiens) (Q15788 whole entry, looked up, the tested form may be a part): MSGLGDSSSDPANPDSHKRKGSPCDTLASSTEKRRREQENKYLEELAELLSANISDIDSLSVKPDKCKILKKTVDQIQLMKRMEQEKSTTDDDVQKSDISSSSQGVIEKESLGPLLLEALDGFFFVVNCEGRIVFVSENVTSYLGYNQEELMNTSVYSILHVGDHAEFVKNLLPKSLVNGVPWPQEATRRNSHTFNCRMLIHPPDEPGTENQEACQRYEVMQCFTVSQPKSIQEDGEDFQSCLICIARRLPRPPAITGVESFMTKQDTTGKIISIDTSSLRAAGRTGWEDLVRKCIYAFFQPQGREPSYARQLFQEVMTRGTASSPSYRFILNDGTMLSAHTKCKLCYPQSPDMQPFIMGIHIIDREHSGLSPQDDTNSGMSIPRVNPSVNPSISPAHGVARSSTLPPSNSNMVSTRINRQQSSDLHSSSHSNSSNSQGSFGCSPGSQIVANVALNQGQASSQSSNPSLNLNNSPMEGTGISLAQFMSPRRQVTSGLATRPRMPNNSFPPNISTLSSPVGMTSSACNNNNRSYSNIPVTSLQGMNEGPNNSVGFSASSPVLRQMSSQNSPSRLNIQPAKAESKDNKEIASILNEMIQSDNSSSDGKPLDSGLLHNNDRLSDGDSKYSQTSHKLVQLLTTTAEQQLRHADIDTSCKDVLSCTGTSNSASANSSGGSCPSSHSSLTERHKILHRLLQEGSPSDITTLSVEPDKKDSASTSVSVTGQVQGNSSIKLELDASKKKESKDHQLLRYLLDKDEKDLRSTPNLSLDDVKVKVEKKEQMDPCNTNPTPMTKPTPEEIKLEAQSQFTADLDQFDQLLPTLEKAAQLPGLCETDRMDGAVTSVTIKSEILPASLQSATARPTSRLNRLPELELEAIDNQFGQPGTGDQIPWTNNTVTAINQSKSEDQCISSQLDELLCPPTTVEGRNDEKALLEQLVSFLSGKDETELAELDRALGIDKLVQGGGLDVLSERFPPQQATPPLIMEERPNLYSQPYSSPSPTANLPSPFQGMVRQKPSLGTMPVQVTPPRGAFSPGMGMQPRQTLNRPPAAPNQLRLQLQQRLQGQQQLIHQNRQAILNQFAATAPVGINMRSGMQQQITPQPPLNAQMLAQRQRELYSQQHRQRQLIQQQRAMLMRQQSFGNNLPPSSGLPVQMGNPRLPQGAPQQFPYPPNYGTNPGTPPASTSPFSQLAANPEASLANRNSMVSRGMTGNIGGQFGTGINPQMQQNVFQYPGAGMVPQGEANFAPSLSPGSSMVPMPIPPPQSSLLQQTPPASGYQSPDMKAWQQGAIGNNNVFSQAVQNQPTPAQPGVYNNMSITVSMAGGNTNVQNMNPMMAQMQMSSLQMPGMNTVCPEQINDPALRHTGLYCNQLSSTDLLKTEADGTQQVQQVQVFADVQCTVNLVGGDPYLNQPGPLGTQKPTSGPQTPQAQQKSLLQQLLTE
Chain of Platelet-activating factor acetylhydrolase (Homo sapiens) (Q13093 whole entry, looked up): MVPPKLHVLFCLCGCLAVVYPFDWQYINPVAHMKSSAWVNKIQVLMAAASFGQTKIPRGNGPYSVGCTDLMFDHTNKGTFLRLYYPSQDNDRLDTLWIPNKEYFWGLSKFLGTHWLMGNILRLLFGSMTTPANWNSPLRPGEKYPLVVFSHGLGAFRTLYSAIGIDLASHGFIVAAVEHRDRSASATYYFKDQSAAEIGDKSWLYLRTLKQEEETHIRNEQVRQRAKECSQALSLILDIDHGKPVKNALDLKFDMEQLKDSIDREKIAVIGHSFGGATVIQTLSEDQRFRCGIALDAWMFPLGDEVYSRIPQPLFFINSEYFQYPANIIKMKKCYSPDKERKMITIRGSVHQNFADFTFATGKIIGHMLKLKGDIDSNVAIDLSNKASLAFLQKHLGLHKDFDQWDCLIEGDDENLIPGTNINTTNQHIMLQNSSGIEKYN

Turning to `Cc1cccn2c(=O)c3cc(C(=O)NCCN4CCOCC4)c(=N)n(Cc4cccnc4)c3nc12`, the inhibition in assay [1] is 55.8% (active); in assay [2], 65.7% (active); in assay [3], 22.5%; in assay [4], 20.1%; in assay [5], 24.4%; in [6], 17.3%. Moreover, the inhibition was 21.2% in [7], 57.8% (active) in assay [8], 49.1% (active) in assay [9] and 28.6% in assay [10].
Regarding `Oc1[nH]c2ccccc2c1N=Nc1nc2ccccc2s1`, the inhibition in [11] was 14.1%.
On the same count and under the same terms, in the case of `COc1ccc(OC)c(N2C(=O)CC(Cc3ccc(C)cc3)C2=O)c1` (centres undefined) it was 0.52%.
In the case of `Cc1nn(C(=O)c2ccoc2C)c(N)c1-c1ccccc1`, the results for the inhibition in assay [1], in assay [2] and in assay [12] were 1.59%, -8.2% and 1.71%, respectively. Further, the activation is 0.39% in [13] and 2.6% in assay [14].
Take `COc1ccc2oc(=O)c(-c3csc(Nc4cccc(O)c4)n3)cc2c1`: in assay [11], the inhibition is 9.36%.
Still for that read-out and setting: with `Cc1ccc(NC(=O)COc2cccc(/C=C3\SC(=S)N(CCC(=O)O)C3=O)c2)cc1Cl` the figure was 26%; with `S=C(NCc1ccccc1)NCc1cccc(CNC(=S)NCc2ccccc2)c1`, 3.07%; with `COc1ccc2cc3c(N)c(C(=O)NCc4ccco4)sc3nc2c1`, 39.8% (active).
In the case of `Cc1cc2nc3c(=O)n(Cc4ccccc4)c(=O)[nH]c3nc2cc1N`, the inhibition is 198% (active) in assay [1]; 66.8% (active) in [15]; 8.2% in [16]; 29.3% (active) in assay [17]; 82.2% (active) in assay [18].
As for `Cc1cc(C)c(/C=C2\C(=O)Nc3ccccc32)[nH]1`, the inhibition in assay [1] was 147% (active); in assay [2], 168% (active); in assay [15], 83.6% (active); in assay [16], 5.65%. Also, the activation is 0.33% in [13] and 7.13% (active) in [14].
Regarding `COc1ncnc2c1N=C1CC(C)(C)CC(N)=C1S2`, the inhibition in assay [1] was 144% (active); in assay [2] it was 181% (active); in assay [12], 24.1% (active).
In the case of `CCCC1OC23CCCCC2C(C#N)(C#N)C1(C#N)C(=N)O3` (centres undefined), the inhibition in assay [1] is 19.5%; in assay [2], 21%; in [19], 20%; in assay [20], 10.8%.
Take `Cc1ccc(S(=O)(=O)/N=C2/C=C(Sc3ncn[nH]3)C(=O)c3ccccc32)cc1`: in assay [11], the inhibition is 54.4% (active).
Same read-out and setting: with `O=C(Nc1ccc2[nH]c(=S)sc2c1)Nc1ccccc1F` the figure was 67.4% (active); with `CN(c1ccccc1)S(=O)(=O)c1ccc(NC(=O)c2ccc(-c3ccccc3)cc2)cc1`, 59.7% (active).
On the same count and under the same terms, in the case of `CC(=O)Nc1ccc(Nc2nc(C)c([N+](=O)[O-])c(Nc3ccccc3)n2)cc1` it was 19.7%.
Still for that read-out and setting: in the case of `C/C(=N/Nc1ccnc2cc(Cl)ccc12)c1ccc(O)cc1` it was 10.9%; in that of `O=Nc1c(O)c2ccccc2c2ccccc12`, 65.8% (active); in that of `Cc1ccc(Nc2cc(C)c3c(O)cccc3n2)cc1C`, 26.7% (active).
Take `S=C(NCCNC(=S)Nc1ccccc1)Nc1ccccc1`: the inhibition in assay [11] was 19.9%.
The same measure, in the same setting: in the case of `CC(C)c1ccc2[nH]c(O)c(N=NC(=O)c3ccc(CSc4nncn4C)cc3)c2c1` it was 104% (active); in that of `Cc1ccc(-c2nc(Nc3ccc(O)cc3)c3ccccc3n2)cc1`, 6.25%.
Consider `CCn1cc(C(=O)NCCCN2CC(C)CC(C)C2)c(=O)c2cc(S(=O)(=O)N(C)C3CCCCC3)ccc21` (centres undefined), for which, in assay [11], the inhibition is 35.6% (active).
Same read-out and setting: with `COc1ccc(-c2cc(-c3cc(OC)ccc3O)[nH]n2)cc1` the figure was 71% (active); with `CC(C)N=c1cc2n(-c3ccc(Cl)cc3)c3ccccc3nc-2cc1Nc1ccc(Cl)cc1`, 17.7%.
In the case of `Cc1ccc(S(=O)(=O)Oc2cccc(/C=N/Nc3ccc(C(=O)O)cc3)c2)cc1`, the inhibition in assay [11] was 94% (active).
Still for that read-out and setting: in the case of `Oc1ccc(/C=N/Nc2cccc3cccnc23)c(O)c1` it was 82.7% (active); in that of `O=c1[nH]n2c(=O)c3c([nH]c2c1N=Nc1cccc(Cl)c1)CCCC3`, 61.8% (active); in that of `COc1ccc(/C=N/Nc2nc3ccccc3o2)cc1O`, 29.9% (active).
Still for that read-out and setting: in the case of `COc1cc2c(cc1OC)C(c1cc(Br)ccc1F)N(C(=O)CCl)CC2` (centres undefined) it was 51.5% (active); in that of `COc1ccc2nc(N3C(=O)/C(=C/c4ccccc4)NC3=S)sc2c1`, 43.3% (active).
On the same count and under the same terms, in the case of `O=c1ccc2cc3c([nH]c4ccc(Br)cc43)oc-2c1O` it was -63.1%.
As to `CCOc1ccc(NC(C(=O)Nc2cccc(C(C)=O)c2)c2ccccc2)cc1` (centres undefined), the inhibition in assay [11] is 33.5% (active).
The same measure, in the same setting: in the case of `CC1(C)CC(=O)C2=C(C1)N(CCN1CCOCC1)C1=C(C(=O)CC(C)(C)C1)C2c1cccc(F)c1` it was 25.2%; in that of `CC1=NC(=O)C(N=Nc2cccc(O)c2)N1c1ccccc1` (centres undefined), 24.1%; in that of `Cc1ccc2cc(C#N)c(SCc3nnc(-c4ccccc4[N+](=O)[O-])o3)nc2c1`, 25.1%.
Same read-out and setting: with `Nc1ccc(Br)c2c1C(=O)c1ccccc1C2=O` the figure was 21%.
The same measure, in the same setting: in the case of `COc1ccc2[nH]c(=O)c(-c3noc(-c4ccccc4)n3)cc2c1` it was 28.2% (active).
`CCn1c(CSc2nnc3ccccn23)nc2cc(C(=O)O)ccc21`: the inhibition in [11] was 59% (active).
On the same count and under the same terms, in the case of `CC(C)NC(=S)N=Nc1c(O)[nH]c2ccc(C(C)C)cc12` it was 34.8% (active); in that of `CN(C)c1ccc(CNC(=O)CN(C)S(=O)(=O)c2cccc3cccnc23)cc1`, 32.8% (active); in that of `CC(C)c1ccc2c(c1)C1(NN=C(c3ccccc3)S1)C(=O)N2` (centres undefined), 33.9% (active).

The record behind these values is PubChem BioAssay.
